Shown are actives, neighbours in structure and some others; about 1.3% of the full set was active somewhere.
14-3-3 Bad PPI: disrupts binding of bovine 14-3-3 zeta to phospho-Bad peptide; P63103; TR-FRET 14-3-3zeta/Dy647-pBad peptide displacement, 1 h; inhibition, % at 21.7 µM; actives 0.71% (n = 220,000); AID 781;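 active = inhibition above about 70%, limit read from the data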
Target sequence (P63103 whole entry, looked up): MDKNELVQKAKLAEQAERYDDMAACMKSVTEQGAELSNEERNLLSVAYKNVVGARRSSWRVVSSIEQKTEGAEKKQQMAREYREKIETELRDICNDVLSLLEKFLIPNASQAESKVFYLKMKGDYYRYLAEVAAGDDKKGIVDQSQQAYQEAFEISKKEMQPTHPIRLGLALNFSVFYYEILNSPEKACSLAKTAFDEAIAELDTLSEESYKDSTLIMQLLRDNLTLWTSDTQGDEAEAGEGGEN
SUMO HTRF inh: inhibitors of human SUMOylation (UBC9); actives 0.36% (n = 290,000); inhibition, % at 35 µM; HTRF SUMOylation assay, SAE1/SAE2 + UBC9, in vitro; in the data active = inhibition above about 50%, passing the limit was not always enough
eIF4E 4G PPI: inhibitors of eIF4E and eIF4G interaction in translation initiation; TR-FRET eIF4E-eIF4GI(517-606) binding, 2 h; inhibition, % at 21.7 µM; actives 0.37% (n = 220,000)
NCF1 inh: p47phox (human) inhibition; actives 0.53% (n = 220,000); inhibition, % at 24.7 µM; P14598; AID 1274; p47phox/p22phox peptide binding, fluorescence polarization, 2 h
Target sequence (P14598 whole entry, looked up): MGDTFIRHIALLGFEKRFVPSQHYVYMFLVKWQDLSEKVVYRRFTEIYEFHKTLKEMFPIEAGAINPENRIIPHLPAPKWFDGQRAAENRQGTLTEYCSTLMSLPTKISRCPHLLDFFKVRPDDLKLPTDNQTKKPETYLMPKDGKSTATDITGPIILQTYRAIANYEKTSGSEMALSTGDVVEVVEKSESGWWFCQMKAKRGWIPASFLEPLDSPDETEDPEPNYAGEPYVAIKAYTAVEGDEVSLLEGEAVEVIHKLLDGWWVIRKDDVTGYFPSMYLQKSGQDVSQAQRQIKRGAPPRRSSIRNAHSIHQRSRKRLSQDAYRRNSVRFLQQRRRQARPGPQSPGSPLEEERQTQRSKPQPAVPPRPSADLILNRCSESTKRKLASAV
Of the large screens only hits and unclear results are named; the others gave an inactive call; [ ] = remark or other dose.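 The calls were made as follows, unless noted: active = inhibition above about 30% (limit read from the data); inactive = the rest.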

COc1ccc(N(CC(=O)NCc2ccccc2)C(=O)CCC(=O)Nc2cc(C)ccn2)c(OC)c1	eIF4E 4G PPI 88
O=C1CCCC2=C1C(c1ccco1)Nc1ccc3ccccc3c12 (configuration not stated)	14-3-3 Bad PPI 72.5[fluorescence artefact?]
COc1ccc(CCNc2ccncn2)cc1	14-3-3 Bad PPI 72.4
Cc1cc(=O)oc2cc(OCC(=O)NC3CC(C)(C)NC(C)(C)C3)c(Cl)cc12	none (no result: 14-3-3 Bad PPI, eIF4E 4G PPI, NCF1 inh)
O=C(Nc1ccc(S(=O)(=O)Nc2ncccn2)cc1)c1cccc(S(=O)(=O)N2CCCC2)c1	none
COc1cc2c(C)nc3c(c(C)nn3-c3ccccc3)c2cc1OC	none
Cc1cc(NC(=O)CNCC(c2ccccc2)N(C)C)c([N+](=O)[O-])cc1C (configuration not stated)	none (no result: 14-3-3 Bad PPI, eIF4E 4G PPI, NCF1 inh)
O=C1NN=C(CSc2n[nH]c(=S)s2)CS1	none
O=C(COc1ccccc1C(=O)c1cnn(-c2ccccc2)c1)Nc1ccccc1	14-3-3 Bad PPI 84.2[fluorescence artefact?]
COc1ccc(CCNc2ccncn2)cc1OC	none
CCN1c2ccccc2N(C)C1(C)c1ccccc1 (configuration not stated)	eIF4E 4G PPI 43[fluorescence artefact?], NCF1 inh 63
CSc1nnc(-c2cc3c(-c4ccccc4)nn(C)c3s2)n1C	14-3-3 Bad PPI 88.6
CC1=CC(=O)c2c(O)ccc(O)c2C1=O	14-3-3 Bad PPI 91.5, SUMO HTRF inh 90.5, eIF4E 4G PPI 63.0
COc1ccccc1CNc1ncnc2c1nnn2Cc1ccccc1	none
CC(C)C(c1nnnn1Cc1ccccc1)N1CCN(Cc2ccc3c(c2)OCO3)CC1 (configuration not stated)	none
CN1c2ccccc2N(C)C1(C)c1ccccc1	eIF4E 4G PPI 42[fluorescence artefact?], NCF1 inh 70
O=C(c1ccco1)N1CCN(C(c2ccccc2)c2nnnn2Cc2cccs2)CC1 (configuration not stated)	none
CCCCSc1nn[nH]n1	14-3-3 Bad PPI 76.0
CC1CCC(C(C)C)C(OCC(O)CN2CCN(Cc3ccccc3)CC2)C1 (configuration not stated)	14-3-3 Bad PPI 73.8
CC1Cc2ccccc2N1C(=O)CO/N=C/c1ccccc1OC(F)F (configuration not stated)	none
COC/C=C/C1=CC2=CC(=O)C(C)(OC(=O)c3cnc4ccccc4n3)C(=O)C2=CN1c1ccccc1 (configuration not stated)	none
COc1ccc(N2C(=O)CSC2c2ccccc2[N+](=O)[O-])cc1 (configuration not stated)	none
COCCn1nnnc1C(c1ccccc1)N1CCN(C(=O)c2ccco2)CC1 (configuration not stated)	none (no result: 14-3-3 Bad PPI, eIF4E 4G PPI, NCF1 inh)
CCOc1cc(N2CCOCC2)c(OCC)cc1NC(=O)Cc1ccc(OC)c(OC)c1	none
O=C1CC(c2ccccc2)Oc2cc(O)cc(O)c21 (configuration not stated)	eIF4E 4G PPI 96
CCN1C(=O)N(c2cccc3ccccc23)C(C)=CC1(C)C	none
Cc1ccc(-n2[nH]c(C)c(C=Nc3ccc(S(=O)(=O)N4CCOCC4)cc3)c2=O)c(C)c1	none
Cc1cc(OCC(=O)Nc2ccccc2F)nc(C(C)C)n1	none
CC(C)CC(c1nnnn1Cc1ccccc1)N1CCN(C(=O)c2ccco2)CC1 (configuration not stated)	14-3-3 Bad PPI 85.6
O=C(CSc1nc2ccc(Nc3nc(N4CCCC4)nc(N4CCCC4)n3)cc2s1)NCc1ccco1	eIF4E 4G PPI 92.2
COc1ccc(C(=O)N2CCN(S(=O)(=O)c3ccc(C)cc3)CC2)cc1S(=O)(=O)N1CCOCC1	eIF4E 4G PPI 62
O=C(c1ccco1)N1CCN(C(c2ccccc2Cl)c2nnnn2Cc2ccco2)CC1 (configuration not stated)	14-3-3 Bad PPI 79.2
C=CCC1(Cl)C(=O)C(Cl)=C(N2CCN(C)CC2)C1(OC)OC (configuration not stated)	none
CC(C)c1c(Cl)c(O)c(-c2ccccc2)c(=O)n1-c1ccc(F)cc1	14-3-3 Bad PPI 88.0
Nc1ccc2c(c1)C/C(=C/c1ccco1)C2=O	SUMO HTRF inh 85.0
COC/C=C/C1=CC2=CC(=O)C(C)(OC(=O)c3cnc4ccccc4n3)C(=O)C2=CN1c1ccc(CO)cc1 (configuration not stated)	SUMO HTRF inh 58.5 (no result: 14-3-3 Bad PPI, eIF4E 4G PPI, NCF1 inh)
Cc1ccc2c(c1)COc1c3ccc(C(=O)NC(C)C)cc3nn1-2	none
OC(COCC1COc2ccccc2O1)CN1CCN(c2ccccc2F)CC1 (configuration not stated)	14-3-3 Bad PPI 88.7
CCOC(=O)C1=C(c2ccccc2)NC(=O)NC1c1cc(Cl)c(O)c(OC)c1 (configuration not stated)	none
COc1ccc(CCNC(=O)CCn2c(=O)c3cccn3c3ccc(F)cc32)c(OC)c1OC	none (no result: 14-3-3 Bad PPI, eIF4E 4G PPI, NCF1 inh)
COc1ccccc1CNc1nc(-c2cc(C)n(C)c2C)cs1	14-3-3 Bad PPI 96.2, eIF4E 4G PPI 46.9, NCF1 inh 46.4
CCOC(=O)c1c(C)[nH]c(C(=O)OCCOc2ccccc2C)c1C	14-3-3 Bad PPI 75.2[fluorescence artefact?]
COc1ccc(Cn2cnc([N+](=O)[O-])c2)cc1[N+](=O)[O-]	14-3-3 Bad PPI 98.5
COC(=O)c1cc2n3ccccc3c(C)c(-c3ccccc3)c-2c1C(=O)OC	NCF1 inh 53
COc1ccc(/C=C(\C#N)C(=O)OCC(=O)NCc2ccc(Cl)cc2)cc1	none
CS(=O)(=O)N1CCN(c2ccc(NC(=O)c3cccnc3Cl)cc2)CC1	none
CCOC(=O)CCNC(C)C1COc2ccccc2O1 (configuration not stated)	14-3-3 Bad PPI 76.2
Cc1nc2nc(C)c(NS(=O)(=O)c3cccs3)c(=O)n2[nH]1	none (no result: 14-3-3 Bad PPI, eIF4E 4G PPI, NCF1 inh)
CCCC(c1nnnn1CCOC)N1CCN(C(=O)c2ccco2)CC1 (configuration not stated)	14-3-3 Bad PPI 81.2
Cc1[nH]c2c(ccc3ccccc32)c1C1C(CCN)C1(C)C (configuration not stated)	NCF1 inh 60.3
O=C(COC(=O)c1ccccc1NC(=O)C1CC1)c1ccc2c(c1)OCCO2	14-3-3 Bad PPI 71
CCOc1cc(N2CCOCC2)c(OCC)cc1NC1=NCCCCC1	NCF1 inh 60.0
CC[n+]1c(C)cc2c(sc3ccccc32)c1C	NCF1 inh 33
O=C(c1ccc(S(=O)(=O)N2CCCCC2)cc1)N1CCc2ccccc2C1	none
CC1Cc2ccccc2N1C(=O)CNCCCN(C)C (configuration not stated)	14-3-3 Bad PPI 76.5
COc1ccc(NC(=O)C(=O)c2cn(CC(=O)N3CCCC3)c3ccccc23)cc1	none (no result: 14-3-3 Bad PPI, eIF4E 4G PPI, NCF1 inh)
Nc1c(C(=O)N/N=C/c2cccnc2)oc2nc(-c3ccco3)cc(-c3ccco3)c12	SUMO HTRF inh 94.7
OCCN(Cc1ccccc1)Cc1ccc(Cl)cc1Cl	14-3-3 Bad PPI 87
COc1ccc2c(c1)O[C@H](c1ccc3c(c1)OCO3)[C@@H](OC(=O)Nc1cc(OC)c(OC)c(OC)c1)C2=O	14-3-3 Bad PPI 80.6[fluorescence artefact?]
Nc1c(C(=O)N/N=C/c2cccnc2)oc2nc(-c3ccccc3)cc(-c3ccco3)c12	none
CCc1ccc2nc(NC(=O)Cn3cnc4ccccc4c3=O)sc2c1	SUMO HTRF inh 50.3
Cc1c(C(=O)N/N=C/c2ccc(-c3ccccc3[N+](=O)[O-])o2)sc(N)c1C#N	none
Cc1ccccc1Cc1ccc(Cl)nn1	none
COCc1cc(C)nc(N/N=C/c2ccc(-c3ccc(Cl)cc3[N+](=O)[O-])o2)c1C#N	14-3-3 Bad PPI 85.9, NCF1 inh 40.2
COc1cccc([C@@H]2Oc3ccc(OC)cc3C(=O)[C@H]2OC(=O)N[C@H](C)C2CCCCC2)c1	none
